Drawing on article PMC7862700, “An all-to-all approach to the identification of sequence-specific readers for epigenetic DNA modifications on cytosine”, this text covers binding signal for one sequence.

Assay in all cases: DAPPL (digital affinity profiling via proximity ligation, sequencing); 10 mM Tris-HCl pH 7.5, 50 mM NaCl, 1 mM DTT, 4% glycerol, room temperature, 30 min; GST-TFs on glutathione beads, 16-mer random dsDNA library, 0.1% formaldehyde crosslink after washing; high values mean tight binding
In one assay the target is T1, FLI1 (Homo sapiens, UniProt Q01543 1-452).
T1 sequence: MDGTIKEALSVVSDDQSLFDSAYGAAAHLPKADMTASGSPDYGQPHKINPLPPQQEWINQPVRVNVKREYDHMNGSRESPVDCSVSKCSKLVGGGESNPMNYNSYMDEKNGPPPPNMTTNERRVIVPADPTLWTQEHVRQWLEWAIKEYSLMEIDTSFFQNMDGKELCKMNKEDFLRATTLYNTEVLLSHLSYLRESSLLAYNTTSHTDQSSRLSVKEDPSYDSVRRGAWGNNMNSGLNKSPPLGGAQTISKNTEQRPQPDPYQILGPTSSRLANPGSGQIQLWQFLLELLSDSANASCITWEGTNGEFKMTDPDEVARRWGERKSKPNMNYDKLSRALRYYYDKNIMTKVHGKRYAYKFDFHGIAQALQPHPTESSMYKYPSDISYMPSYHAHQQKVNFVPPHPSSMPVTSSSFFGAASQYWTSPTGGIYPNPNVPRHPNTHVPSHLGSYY
Conditions: protein: recombinant; tags: N-terminal GST; dsDNA, one strand shown. In outline: (§1)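 Pools were built from human transcription factors expressed in yeast as GST fusions, captured on glutathione beads and DNA-barcoded, along with a tag-only sample. Incubation with 200 nmole of a 16-mer random double-stranded DNA library lasted 30 min at room temperature in Tris/NaCl/DTT/glycerol buffer, and was followed by washing, 0.1% formaldehyde crosslinking, proximity ligation, PCR amplification and Illumina NextSeq500 sequencing. Binding signal is the quotient of each hexamer's read frequency for a factor and its frequency for the tag-only sample.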

The target of the next assay is T2, ELK1 (Homo sapiens, UniProt P19419 1-428).
T2 sequence: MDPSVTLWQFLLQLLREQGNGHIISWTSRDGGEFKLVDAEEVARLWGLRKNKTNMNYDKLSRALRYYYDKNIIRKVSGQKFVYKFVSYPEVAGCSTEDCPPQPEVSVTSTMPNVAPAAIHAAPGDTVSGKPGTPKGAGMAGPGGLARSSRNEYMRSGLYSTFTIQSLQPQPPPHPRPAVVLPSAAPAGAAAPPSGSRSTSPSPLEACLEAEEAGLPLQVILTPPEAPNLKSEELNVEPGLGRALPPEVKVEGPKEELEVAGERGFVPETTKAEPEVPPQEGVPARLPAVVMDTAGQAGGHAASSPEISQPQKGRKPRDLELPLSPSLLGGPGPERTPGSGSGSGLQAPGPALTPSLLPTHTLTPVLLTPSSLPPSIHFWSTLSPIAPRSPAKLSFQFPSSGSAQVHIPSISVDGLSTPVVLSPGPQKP
Conditions: protein: recombinant; tags: N-terminal GST; dsDNA, one strand shown. In outline:
as §1

Another assay deals with T3, GABPA (Homo sapiens, UniProt Q06546 1-454).
T3 sequence: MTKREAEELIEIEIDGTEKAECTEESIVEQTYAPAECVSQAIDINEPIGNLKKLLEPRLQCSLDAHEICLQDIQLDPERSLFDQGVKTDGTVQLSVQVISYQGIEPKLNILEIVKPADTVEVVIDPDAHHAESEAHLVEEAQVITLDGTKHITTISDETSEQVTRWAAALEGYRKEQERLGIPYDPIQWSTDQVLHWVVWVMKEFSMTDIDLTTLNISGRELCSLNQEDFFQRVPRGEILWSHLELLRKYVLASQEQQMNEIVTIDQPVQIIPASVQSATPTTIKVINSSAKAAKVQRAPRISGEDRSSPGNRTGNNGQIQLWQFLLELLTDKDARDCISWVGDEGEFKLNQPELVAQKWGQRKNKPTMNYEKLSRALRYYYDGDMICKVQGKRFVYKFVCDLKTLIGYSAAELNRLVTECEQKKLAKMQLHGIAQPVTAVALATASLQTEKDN
Conditions: protein: recombinant; tags: N-terminal GST; dsDNA, one strand shown. In outline: as §1

A further assay concerns the target T4, ERG (Homo sapiens, UniProt P11308 1-479).
T4 sequence: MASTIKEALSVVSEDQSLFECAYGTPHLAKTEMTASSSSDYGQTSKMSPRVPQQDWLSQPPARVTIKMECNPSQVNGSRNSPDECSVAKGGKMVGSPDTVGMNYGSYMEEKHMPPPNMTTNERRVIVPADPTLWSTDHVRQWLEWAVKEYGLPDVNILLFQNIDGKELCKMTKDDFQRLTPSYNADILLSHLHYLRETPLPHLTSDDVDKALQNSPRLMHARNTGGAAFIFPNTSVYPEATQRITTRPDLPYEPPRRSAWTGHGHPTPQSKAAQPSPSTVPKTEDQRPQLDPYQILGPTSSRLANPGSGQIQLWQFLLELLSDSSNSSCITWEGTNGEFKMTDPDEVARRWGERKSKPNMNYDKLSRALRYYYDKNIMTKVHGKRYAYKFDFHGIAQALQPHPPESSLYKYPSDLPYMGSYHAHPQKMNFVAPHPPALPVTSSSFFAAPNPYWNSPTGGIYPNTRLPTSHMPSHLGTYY
The conditions noted are these: protein: recombinant; tags: N-terminal GST; dsDNA, one strand shown. The essentials:
as §1

The next assay addresses ELF1 (Homo sapiens, UniProt P32519 1-619). The conditions noted are these: protein: recombinant; tags: N-terminal GST; dsDNA, one strand shown. In outline:
as §1

Another assay concerns the target T5, EHF (Homo sapiens, UniProt Q9NZC4 1-300).
T5 sequence: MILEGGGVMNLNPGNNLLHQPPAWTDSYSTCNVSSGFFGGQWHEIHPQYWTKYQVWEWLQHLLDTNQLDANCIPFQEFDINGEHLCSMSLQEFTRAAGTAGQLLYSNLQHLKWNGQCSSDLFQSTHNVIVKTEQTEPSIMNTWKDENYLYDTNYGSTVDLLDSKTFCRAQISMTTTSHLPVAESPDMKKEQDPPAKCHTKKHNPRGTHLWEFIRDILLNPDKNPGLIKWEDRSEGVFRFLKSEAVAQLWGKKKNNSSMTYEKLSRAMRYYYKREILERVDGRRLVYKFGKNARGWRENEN
Conditions: protein: recombinant; tags: N-terminal GST; dsDNA, one strand shown. The essentials: as §1

For the next assay, the target named is SPI1 (Homo sapiens, UniProt P17947 1-270). Conditions: protein: recombinant; tags: N-terminal GST; dsDNA, one strand shown. In outline:
as §1

The target of a further assay is SPIB (Homo sapiens, UniProt Q01892 1-262). Conditions: protein: recombinant; tags: N-terminal GST; dsDNA, one strand shown. In outline:
as §1

Another assay concerns the target T6, ELK3 (Homo sapiens, UniProt P41970 1-407).
T6 sequence: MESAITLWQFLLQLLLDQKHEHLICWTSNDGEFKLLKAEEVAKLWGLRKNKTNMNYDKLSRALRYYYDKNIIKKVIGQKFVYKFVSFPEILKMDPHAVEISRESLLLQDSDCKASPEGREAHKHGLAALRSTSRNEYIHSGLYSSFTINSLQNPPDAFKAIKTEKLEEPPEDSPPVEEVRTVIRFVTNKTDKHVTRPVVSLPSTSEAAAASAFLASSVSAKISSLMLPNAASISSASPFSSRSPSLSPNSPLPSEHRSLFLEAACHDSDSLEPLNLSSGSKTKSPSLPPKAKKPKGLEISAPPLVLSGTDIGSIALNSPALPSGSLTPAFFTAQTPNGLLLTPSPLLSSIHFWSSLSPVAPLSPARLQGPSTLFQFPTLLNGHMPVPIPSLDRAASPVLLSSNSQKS
The conditions noted are these: protein: recombinant; tags: N-terminal GST; dsDNA, one strand shown. In outline: as §1

The next assay addresses T7, FEV (Homo sapiens, UniProt Q99581 1-238).
T7 sequence: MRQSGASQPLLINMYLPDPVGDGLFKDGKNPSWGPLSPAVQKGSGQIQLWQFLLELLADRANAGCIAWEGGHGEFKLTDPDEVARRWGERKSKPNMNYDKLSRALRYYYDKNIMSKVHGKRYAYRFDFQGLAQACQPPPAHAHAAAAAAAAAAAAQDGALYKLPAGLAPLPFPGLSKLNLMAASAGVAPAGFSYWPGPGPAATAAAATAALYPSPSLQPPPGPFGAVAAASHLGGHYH
The conditions noted are these: protein: recombinant; tags: N-terminal GST; dsDNA, one strand shown. The essentials:
as §1

The next assay deals with ETV5 (Homo sapiens, UniProt P41161 1-510). Conditions: protein: recombinant; tags: N-terminal GST; dsDNA, one strand shown. The essentials: as §1
The target of another assay is HSF1 (Homo sapiens, UniProt Q00613 1-529). The conditions noted are these: protein: recombinant; tags: N-terminal GST; chain copies: 3; dsDNA, one strand shown. In outline: as §1
A further assay addresses T8, SPIC (Homo sapiens, UniProt Q8N5J4 1-248).
T8 sequence: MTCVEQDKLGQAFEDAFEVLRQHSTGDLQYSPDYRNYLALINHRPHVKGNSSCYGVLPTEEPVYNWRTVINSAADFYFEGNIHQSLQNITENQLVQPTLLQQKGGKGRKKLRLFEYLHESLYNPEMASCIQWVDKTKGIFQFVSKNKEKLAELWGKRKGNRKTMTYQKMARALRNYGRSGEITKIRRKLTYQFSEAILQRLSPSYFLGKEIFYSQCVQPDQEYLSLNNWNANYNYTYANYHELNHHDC
The conditions noted are these: protein: recombinant; tags: N-terminal GST; dsDNA, one strand shown. In outline:
as §1

The target of the next assay is ELF4 (Homo sapiens, UniProt Q99607 1-663). The conditions noted are these: protein: recombinant; tags: N-terminal GST; dsDNA, one strand shown. In outline:
as §1

The target of another assay is T9, ELK4 (Homo sapiens, UniProt P28324-2 1-405).
T9 sequence: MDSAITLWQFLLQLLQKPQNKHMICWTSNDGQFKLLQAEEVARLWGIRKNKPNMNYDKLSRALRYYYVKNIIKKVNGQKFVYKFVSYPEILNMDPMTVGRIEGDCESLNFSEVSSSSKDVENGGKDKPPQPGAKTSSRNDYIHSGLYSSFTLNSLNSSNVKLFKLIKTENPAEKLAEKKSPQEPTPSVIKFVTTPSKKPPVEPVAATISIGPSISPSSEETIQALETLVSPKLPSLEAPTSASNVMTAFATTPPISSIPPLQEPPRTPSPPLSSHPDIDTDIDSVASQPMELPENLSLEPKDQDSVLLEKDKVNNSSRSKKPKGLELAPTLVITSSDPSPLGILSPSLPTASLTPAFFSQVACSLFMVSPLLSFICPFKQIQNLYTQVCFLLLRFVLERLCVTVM
Conditions: protein: recombinant; tags: N-terminal GST; dsDNA, one strand shown. The essentials: as §1

A further assay concerns the target T10, ETV2 (Homo sapiens, UniProt O00321 1-342).
T10 sequence: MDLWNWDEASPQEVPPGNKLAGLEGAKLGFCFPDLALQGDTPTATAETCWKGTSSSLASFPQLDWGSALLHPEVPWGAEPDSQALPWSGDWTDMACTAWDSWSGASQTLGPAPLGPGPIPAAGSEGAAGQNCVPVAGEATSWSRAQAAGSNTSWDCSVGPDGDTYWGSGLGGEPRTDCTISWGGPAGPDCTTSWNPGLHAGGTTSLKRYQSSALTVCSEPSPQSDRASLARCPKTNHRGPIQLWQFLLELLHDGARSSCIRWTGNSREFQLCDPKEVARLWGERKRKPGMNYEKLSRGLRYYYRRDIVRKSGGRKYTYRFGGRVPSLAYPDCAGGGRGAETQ
Conditions: protein: recombinant; tags: N-terminal GST; dsDNA, one strand shown. In outline: as §1

For another assay, the target named is T11, ELF3 (Homo sapiens, UniProt P78545 1-371).
T11 sequence: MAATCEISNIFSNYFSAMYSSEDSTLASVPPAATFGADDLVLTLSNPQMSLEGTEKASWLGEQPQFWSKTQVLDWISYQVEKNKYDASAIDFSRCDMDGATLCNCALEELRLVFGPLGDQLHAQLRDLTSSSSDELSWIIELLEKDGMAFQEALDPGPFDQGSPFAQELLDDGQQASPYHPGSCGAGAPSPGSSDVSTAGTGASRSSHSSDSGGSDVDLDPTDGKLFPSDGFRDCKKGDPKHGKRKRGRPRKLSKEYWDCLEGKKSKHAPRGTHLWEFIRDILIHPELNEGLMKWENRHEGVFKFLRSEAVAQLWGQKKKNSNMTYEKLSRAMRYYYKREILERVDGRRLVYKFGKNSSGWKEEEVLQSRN
Conditions: protein: recombinant; tags: N-terminal GST; dsDNA, one strand shown. In outline: as §1

In another assay the target is CRX (Homo sapiens, UniProt O43186 1-299). The conditions noted are these: protein: recombinant; tags: N-terminal GST; dsDNA, one strand shown. In outline:
as §1

The target in another assay is ETV1 (Homo sapiens, UniProt P50549 1-477). The conditions noted are these: protein: recombinant; tags: N-terminal GST; dsDNA, one strand shown. In outline: as §1
Chain of ETV1 (P50549 whole entry): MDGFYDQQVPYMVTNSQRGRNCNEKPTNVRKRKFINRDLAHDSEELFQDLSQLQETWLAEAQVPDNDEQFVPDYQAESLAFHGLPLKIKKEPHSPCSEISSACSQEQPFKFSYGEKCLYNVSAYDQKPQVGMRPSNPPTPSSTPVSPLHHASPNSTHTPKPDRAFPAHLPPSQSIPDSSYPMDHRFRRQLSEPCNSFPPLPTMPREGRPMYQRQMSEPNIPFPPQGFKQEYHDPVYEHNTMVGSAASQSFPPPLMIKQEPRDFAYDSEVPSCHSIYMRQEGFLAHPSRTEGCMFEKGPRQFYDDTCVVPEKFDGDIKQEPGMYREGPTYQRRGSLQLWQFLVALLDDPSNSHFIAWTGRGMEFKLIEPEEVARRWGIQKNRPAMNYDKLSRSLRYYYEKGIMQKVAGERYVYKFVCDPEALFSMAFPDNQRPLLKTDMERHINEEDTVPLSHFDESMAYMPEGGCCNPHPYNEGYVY

Chain of HSF1 (Q00613 whole entry): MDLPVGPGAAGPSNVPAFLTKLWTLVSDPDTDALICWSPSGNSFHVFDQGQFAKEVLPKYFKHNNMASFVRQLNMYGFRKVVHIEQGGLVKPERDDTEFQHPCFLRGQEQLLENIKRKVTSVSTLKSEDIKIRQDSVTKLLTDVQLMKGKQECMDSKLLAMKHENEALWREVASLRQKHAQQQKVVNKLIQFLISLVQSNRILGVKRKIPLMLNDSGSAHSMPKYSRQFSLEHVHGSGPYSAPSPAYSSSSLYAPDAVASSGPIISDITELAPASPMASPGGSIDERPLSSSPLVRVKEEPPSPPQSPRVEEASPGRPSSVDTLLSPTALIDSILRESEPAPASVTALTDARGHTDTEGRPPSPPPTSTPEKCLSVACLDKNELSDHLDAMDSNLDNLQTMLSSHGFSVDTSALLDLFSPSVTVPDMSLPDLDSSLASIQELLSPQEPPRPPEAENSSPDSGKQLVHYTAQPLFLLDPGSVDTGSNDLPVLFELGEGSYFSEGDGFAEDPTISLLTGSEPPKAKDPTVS
Chain of SPIB (Q01892 whole entry): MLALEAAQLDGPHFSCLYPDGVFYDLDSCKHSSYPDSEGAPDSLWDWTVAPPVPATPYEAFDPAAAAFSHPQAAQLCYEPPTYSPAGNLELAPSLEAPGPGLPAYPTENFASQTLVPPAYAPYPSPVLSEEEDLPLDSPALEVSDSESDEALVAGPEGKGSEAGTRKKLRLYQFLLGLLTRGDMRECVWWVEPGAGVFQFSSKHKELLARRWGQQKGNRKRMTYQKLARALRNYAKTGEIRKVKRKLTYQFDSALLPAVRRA
Chain of ETV5 (P41161 whole entry): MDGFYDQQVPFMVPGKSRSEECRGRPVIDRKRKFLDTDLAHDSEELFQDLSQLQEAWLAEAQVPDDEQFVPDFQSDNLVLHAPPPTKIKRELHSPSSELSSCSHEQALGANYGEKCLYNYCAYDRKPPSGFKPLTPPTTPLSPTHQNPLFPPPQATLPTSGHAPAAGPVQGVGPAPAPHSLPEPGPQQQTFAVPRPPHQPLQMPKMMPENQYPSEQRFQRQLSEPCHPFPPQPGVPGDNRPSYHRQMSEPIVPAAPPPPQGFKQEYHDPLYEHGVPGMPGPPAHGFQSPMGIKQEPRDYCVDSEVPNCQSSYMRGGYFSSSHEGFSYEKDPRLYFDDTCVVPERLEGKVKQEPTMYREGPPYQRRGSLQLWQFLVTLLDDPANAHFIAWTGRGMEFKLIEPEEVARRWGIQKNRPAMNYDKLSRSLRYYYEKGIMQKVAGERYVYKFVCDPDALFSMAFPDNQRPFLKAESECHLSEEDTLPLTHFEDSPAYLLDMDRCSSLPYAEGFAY
Chain of ELF1 (P32519 whole entry): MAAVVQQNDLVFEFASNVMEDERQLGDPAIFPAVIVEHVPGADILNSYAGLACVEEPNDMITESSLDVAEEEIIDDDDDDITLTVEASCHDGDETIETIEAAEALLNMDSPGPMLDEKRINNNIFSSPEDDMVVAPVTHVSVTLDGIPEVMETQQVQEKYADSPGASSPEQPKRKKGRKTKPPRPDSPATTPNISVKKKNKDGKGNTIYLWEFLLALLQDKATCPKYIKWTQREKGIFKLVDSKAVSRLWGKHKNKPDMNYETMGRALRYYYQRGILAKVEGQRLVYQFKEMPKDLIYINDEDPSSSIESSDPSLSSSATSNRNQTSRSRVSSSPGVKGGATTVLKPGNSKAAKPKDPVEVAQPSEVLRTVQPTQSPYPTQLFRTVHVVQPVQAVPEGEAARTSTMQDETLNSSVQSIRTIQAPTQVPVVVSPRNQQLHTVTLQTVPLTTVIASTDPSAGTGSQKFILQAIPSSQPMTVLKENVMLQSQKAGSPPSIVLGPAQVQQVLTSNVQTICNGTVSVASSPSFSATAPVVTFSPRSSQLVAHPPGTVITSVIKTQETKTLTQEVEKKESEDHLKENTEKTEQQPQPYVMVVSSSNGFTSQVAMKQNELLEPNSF
Chain of ELF4 (Q99607 whole entry): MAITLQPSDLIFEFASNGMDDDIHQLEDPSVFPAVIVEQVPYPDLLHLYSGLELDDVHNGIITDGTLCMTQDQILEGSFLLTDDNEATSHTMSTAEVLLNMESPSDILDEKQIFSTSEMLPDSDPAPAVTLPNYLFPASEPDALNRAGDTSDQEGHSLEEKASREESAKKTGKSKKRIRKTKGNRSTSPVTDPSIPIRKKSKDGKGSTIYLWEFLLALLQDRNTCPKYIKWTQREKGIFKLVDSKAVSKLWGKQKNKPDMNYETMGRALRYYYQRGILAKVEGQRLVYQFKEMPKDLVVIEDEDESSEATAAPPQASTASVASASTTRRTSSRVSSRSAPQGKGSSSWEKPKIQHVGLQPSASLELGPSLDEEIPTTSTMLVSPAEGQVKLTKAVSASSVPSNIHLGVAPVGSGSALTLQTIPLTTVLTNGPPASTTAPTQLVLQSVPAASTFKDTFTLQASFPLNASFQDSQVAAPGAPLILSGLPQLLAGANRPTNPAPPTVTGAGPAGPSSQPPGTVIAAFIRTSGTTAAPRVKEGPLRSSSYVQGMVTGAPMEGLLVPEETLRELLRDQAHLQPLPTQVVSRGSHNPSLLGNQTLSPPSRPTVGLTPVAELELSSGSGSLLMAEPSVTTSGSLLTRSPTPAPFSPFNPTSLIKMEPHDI
Chain of CRX (O43186 whole entry): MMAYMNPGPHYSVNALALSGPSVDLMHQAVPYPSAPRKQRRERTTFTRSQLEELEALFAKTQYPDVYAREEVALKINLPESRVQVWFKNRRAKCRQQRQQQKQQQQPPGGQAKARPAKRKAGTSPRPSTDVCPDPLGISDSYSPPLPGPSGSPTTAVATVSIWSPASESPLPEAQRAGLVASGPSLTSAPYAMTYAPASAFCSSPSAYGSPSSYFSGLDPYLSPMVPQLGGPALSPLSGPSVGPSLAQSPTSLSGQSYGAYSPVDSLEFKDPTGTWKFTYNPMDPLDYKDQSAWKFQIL

TATACT: the binding signal in the assay with FLI1 is 1.25 fold enrichment (6-mer frequency, TF over GST control); in the assay with ELK1, 1.41 fold enrichment (6-mer frequency, TF over GST control); in the assay with GABPA it was 1.43 fold enrichment (6-mer frequency, TF over GST control); with ERG, 1.29 fold enrichment (6-mer frequency, TF over GST control); in the assay with ELF1, 1.39 fold enrichment (6-mer frequency, TF over GST control); with EHF it was 1.39 fold enrichment (6-mer frequency, TF over GST control). The binding signal is 1.35 fold enrichment (6-mer frequency, TF over GST control) in the assay with SPI1; 1.36 fold enrichment (6-mer frequency, TF over GST control) with SPIB; 1.43 fold enrichment (6-mer frequency, TF over GST control) with ELK3; 1.29 fold enrichment (6-mer frequency, TF over GST control) in the assay with FEV; 1.34 fold enrichment (6-mer frequency, TF over GST control) in the assay with ETV5; 1.4 fold enrichment (6-mer frequency, TF over GST control) with HSF1. Also, the binding signal is 1.43 fold enrichment (6-mer frequency, TF over GST control) with SPIC; 1.31 fold enrichment (6-mer frequency, TF over GST control) with ELF4; 1.25 fold enrichment (6-mer frequency, TF over GST control) with ELK4; 1.31 fold enrichment (6-mer frequency, TF over GST control) with ETV2; 1.3 fold enrichment (6-mer frequency, TF over GST control) with ELF3; 1.68 fold enrichment (6-mer frequency, TF over GST control) in the assay with CRX. Moreover, in the assay with ETV1, the binding signal was 1.34 fold enrichment (6-mer frequency, TF over GST control).
